This is part of a sample that, as a whole, favours compounds with a hit. Of some 83,000 tested, about 20% had one in any assay.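 Plates (96-well) were seeded with cells, treated with compound at one concentration, and incubated for 48 hours before percent growth was determined.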 A number with no mark means an inactive call. Calls of active or inactive are those of the source. How the source made its calls: active means growth percent below 10; inactive means the rest.
Columns and labels:
Assay in all cases: NCI-60 one-dose screen, 48 h (100 = growth as untreated, 0 = no growth, -100 = all killed)
Details in all cases: 10 µM
[1] = system: NCI-H23 lung
[2] = system: NCI-H226 lung
[3] = system: HOP-62 NSCLC
[4] = system: NCI-H460 lung
[5] = system: HOP-92 NSCLC
[6] = system: NCI-H522 lung
[7] = system: A549/ATCC NSCLC
[8] = system: 786-0 renal
[9] = system: COLO 205 colon

COc1cc(-c2nn(-c3cccc(NC(=O)NCCNC(=O)c4cccc(C(F)(F)F)c4)c3)cc2-c2ccncc2)ccc1Cl
growth [1]: 57% | growth [2]: 70.8% | growth [3]: 59.6% | growth [4]: 18.7% | growth [5]: 42.5% | growth [6]: 24.4% | growth [7]: 31.3% | growth [8]: 17.4% | growth [9]: 39.7%

CCN(CCCNc1cc2c(c(N)c1S(=O)(=O)O)C(=O)c1ccccc1C2=O)c1ccccc1
growth [1]: 89.3% | growth [2]: 84.4% | growth [3]: 92.1% | growth [4]: 102% | growth [5]: 112% | growth [6]: 96.3% | growth [7]: 104% | growth [8]: 96.3% | growth [9]: 109%

Clc1nc2ccc(Br)cc2cc1-c1nc2ccccc2[nH]1
growth [1]: 90.6% | growth [2]: 98.5% | growth [3]: 81.3% | growth [4]: 73.2% | growth [5]: 71.3% | growth [6]: 53.1% | growth [7]: 17.2% | growth [8]: 91% | growth [9]: 107%

CCc1ccc(-c2ccc(-n3nc(C)c4c(N)nc(Cc5ccccc5)nc43)cc2)cc1
growth [1]: 77.2% | growth [2]: 56.6% | growth [3]: 65.6% | growth [4]: 51.4% | growth [5]: 47.2% | growth [6]: 49.2% | growth [7]: 52.4% | growth [8]: 46.6% | growth [9]: 95.3%

NS(=O)(=O)Oc1ccc(-c2ccc3sccc3c2)cc1
growth [1]: 94.2% | growth [2]: 88.1% | growth [3]: 104% | growth [4]: 103% | growth [5]: 104% | growth [6]: 87.1% | growth [7]: 98.3% | growth [8]: 106% | growth [9]: 114%

NC(CSC(c1ccccc1)(c1ccccc1)c1cccc2ccccc12)C(=O)O (configuration not stated)
growth [1]: 94.2% | growth [2]: 96.6% | growth [3]: 104% | growth [4]: 98.8% | growth [5]: 81.6% | growth [6]: 104% | growth [7]: 92.7% | growth [8]: 98.2% | growth [9]: 108%

NC(=O)c1cccc(-n2ccc3cc(NC(=O)Nc4ccc(Cl)c(C(F)(F)F)c4)ccc32)n1
growth [1]: 82.2% | growth [2]: 66.2% | growth [3]: 86.5% | growth [4]: 68% | growth [5]: 97.6% | growth [6]: 64.7% | growth [7]: 68.2% | growth [8]: 49.1% | growth [9]: 85.6%

Nc1nccc(OCCO)n1
growth [1]: 99.8% | growth [2]: 96.1% | growth [3]: 94% | growth [4]: 108% | growth [5]: 113% | growth [6]: 90.7% | growth [7]: 97.4% | growth [8]: 102% | growth [9]: 110%

CCOC(=O)c1cc(C(=O)c2ccc(F)cc2F)n2ccccc12
growth [1]: 101% | growth [2]: 88.2% | growth [3]: 88.6% | growth [4]: 97.5% | growth [5]: 47.1% | growth [6]: 70.1% | growth [7]: 86% | growth [8]: 90.6% | growth [9]: 110%

COc1cc2cc(Oc3ccc(NC(=O)Nc4ccc(Cl)c(C(F)(F)F)c4)cc3)c(C)nc2cc1OC
growth [1]: 3.46% (active) | growth [2]: 4.49% (active) | growth [3]: -50.9% (active) | growth [4]: -19.8% (active) | growth [5]: -22.3% (active) | growth [6]: -43.6% (active) | growth [7]: -17.2% (active) | growth [8]: -21.1% (active) | growth [9]: -49.5% (active)

O=C(COc1cccc(/C=C2\CSc3ccccc3C2=O)c1)c1ccc(Cl)cc1
growth [1]: -7.19% (active) | growth [2]: 80.1% | growth [3]: 79.5% | growth [4]: 68.5% | growth [5]: 56.5% | growth [6]: -76.8% (active) | growth [7]: 40.6% | growth [8]: 80.3% | growth [9]: 96.2%

CCn1c(SC/C(=N/O)c2ccccc2)nnc1-c1ccccc1
growth [1]: 103% | growth [2]: 108% | growth [3]: 111% | growth [4]: 102% | growth [5]: 62.5% | growth [6]: 112% | growth [7]: 101% | growth [8]: 105% | growth [9]: 115%

C=CCN(CC=C)C(=O)[C@H](CC)[C@@H]1CC[C@@H](C)[C@@H]([C@H](C)[C@@H](O)[C@@H](C)C(=O)[C@H](CC)C2O[C@]3(C=CC(=O)[C@]4(CC[C@@](C)([C@H]5CC[C@](O)(CC)[C@H](C)O5)O4)O3)[C@H](C)C[C@@H]2C)O1 (some centres not stated)
growth [1]: 18.6% | growth [2]: 13.8% | growth [3]: 31.4% | growth [4]: 15.2% | growth [5]: -8.35% (active) | growth [6]: 11.6% | growth [7]: 24.1% | growth [8]: 44.3% | growth [9]: 1.18% (active)

— PubChem BioAssay (NCI)
